Compounds without any hit were thinned out: in the full panel of roughly 79,000, 15% have a hit. Activity calls are given as the source filed them. Rule as the data show it: active = growth inhibition above about 70%; inactive = the rest.
Key:
[1] = NCI Yeast Anticancer Drug Screen. Data for the rad52 strain (AID 147);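 also: 0% = growth of vehicle-treated control cultures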; details: S. cerevisiae rad52 mutant growth inhibition, active compounds read high
Procedure, shortened: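 Compounds are applied to a genetically defined yeast strain lacking normal DNA damage repair, and inhibition of growth is expressed relative to cultures given vehicle only.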

[2] = NCI Yeast Anticancer Drug Screen. Data for the wt1 strain (AID 149);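 also: 0% = growth of vehicle-treated wt1 cultures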; details: S. cerevisiae wt1 strain (SPY 50644) growth inhibition, active compounds read high
Procedure, shortened: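 wt1 strain grown with compound or vehicle; inhibition taken from the growth difference.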

[3] = NCI Yeast Anticancer Drug Screen. Data for the rad50EPP+ strain (AID 151);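 also: 0% = growth of vehicle-treated control cultures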; details: S. cerevisiae rad50 mutant strain, active compounds read high
Procedure, shortened: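 Compounds were applied to the rad50EPP+ yeast strain, which bears a defined DNA repair alteration, and growth inhibition was determined relative to vehicle-treated cultures.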

[4] = NCI Yeast Anticancer Drug Screen. Data for the mgt1 strain (AID 153); details: S. cerevisiae mgt1 mutant growth inhibition, active compounds read high
Procedure, shortened: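 Strain: mgt1 yeast, one of a set carrying defined DNA damage repair or cell cycle control alterations. Compound-treated growth compared with vehicle.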

[5] = NCI Yeast Anticancer Drug Screen. Data for the rad50 strain (AID 155);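 also: 0% = growth of vehicle-only cultures of the same strain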; details: S. cerevisiae rad50 strain growth inhibition, active compounds read high
Procedure, shortened: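 DNA repair mutant yeast, compound exposure, growth read-out; inhibition is taken relative to vehicle.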

[6] = NCI Yeast Anticancer Drug Screen. Data for the mec2-1 strain (AID 157); details: S. cerevisiae mec2-1 strain, active compounds read high
Procedure, shortened: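 Strain: mec2-1 (DNA repair/cell cycle alteration). Compound exposure, then growth measured; inhibition expressed relative to vehicle.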

[7] = NCI Yeast Anticancer Drug Screen. Data for the rad14 strain (AID 159);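 also: 0% = growth of vehicle-treated control cultures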; details: S. cerevisiae rad14 strain growth inhibition, active compounds read high
Procedure, shortened: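 DNA repair-defective yeast, compound-exposed; % growth inhibition derived by comparison with vehicle-treated controls.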

[8] = NCI Yeast Anticancer Drug Screen. Data for the sgs1 mgt1 strain (AID 161);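 also: 0% = growth of cultures given vehicle only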; details: S. cerevisiae sgs1 mgt1 strain, active compounds read high
Procedure, shortened: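 Mutant yeast exposed to compound; growth scored against vehicle-only wells.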

[9] = NCI Yeast Anticancer Drug Screen. Data for the CLN2oe strain (AID 163);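 also: 0% = growth of vehicle-only control cultures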; details: S. cerevisiae CLN2oe strain, active compounds read high
Procedure, shortened: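 Growth of a genetically modified yeast strain is measured after compound exposure and compared with cultures given vehicle alone.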

[10] = NCI Yeast Anticancer Drug Screen. Data for the cln2 rad14 strain (AID 165);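 also: 0% = growth equal to vehicle treated cultures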; details: S. cerevisiae cln2 rad14 strain, active compounds read high
Procedure, shortened: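 Compounds are applied to the cln2 rad14 yeast strain, and growth is then compared with that of vehicle-treated cultures to give inhibition.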

[11] = NCI Yeast Anticancer Drug Screen. Data for the bub3 strain (AID 167); details: S. cerevisiae bub3 mutant strain, active compounds read high
Procedure, shortened: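 In this screen, a yeast mutant lacking normal mitotic checkpoint function is challenged with compound. Relative growth versus vehicle gives the inhibition value.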

[12] = NCI Yeast Anticancer Drug Screen. Data for the wt2 strain (AID 169);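 also: 0% = growth of vehicle-treated yeast cultures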; details: S. cerevisiae wt2 strain growth inhibition, active compounds read high
Procedure, shortened: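 This strain belongs to a panel of yeast strains with defined genetic alterations in DNA damage repair or cell cycle control. Compounds are applied, and growth inhibition is measured against vehicle-treated cultures.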

[13] = NCI Yeast Anticancer Drug Screen. Data for the mlh1 strain (AID 171);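 also: 0% = growth of vehicle-treated control cultures of the same strain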; details: S. cerevisiae mlh1 strain growth inhibition, active compounds read high
Procedure, shortened: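 Growth of the mutant yeast strain after compound exposure, expressed as inhibition relative to vehicle-only controls.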

[14] = NCI Yeast Anticancer Drug Screen. Data for the sgs1 strain (AID 173);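 also: 0% = growth of vehicle-only control cultures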; details: S. cerevisiae sgs1 mutant, active compounds read high
Procedure, shortened: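 Growth of a yeast strain bearing a defined genetic alteration is measured after compound treatment. Inhibition is expressed relative to vehicle-only controls.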

[15] = NCI Yeast Anticancer Drug Screen. Data for the mlh1 rad18 strain (AID 175); details: S. cerevisiae mlh1 rad18 strain growth inhibition, active compounds read high
Procedure, shortened: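 Read-out is yeast growth inhibition, calculated against vehicle-only controls. The compound was applied to a strain engineered with DNA damage repair alterations.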

[16] = NCI Yeast Anticancer Drug Screen. Data for the rad18 strain (AID 177); details: S. cerevisiae rad18 mutant growth inhibition, active compounds read high
Procedure, shortened: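 Growth of the mutant yeast strain after compound exposure, normalised to vehicle-only cultures.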

[17] = at 5.0 µM (retest, dose inferred, filed as 0.5)
[18] = at 50.0 µM (retest, dose inferred, filed as 5.0)

Measured: growth inhibition

CN1c2ccc(Cl)cc2C(=O)NC1c1ccc([N+](=O)[O-])s1 (stereo unspecified)
inactive: [1]; at 1.2 µM 27% | [1]; at 3.7 µM 30% | [1]; at 11.0 µM 65% | [2]; at 1.2 µM 5% | [2]; at 3.7 µM 1% | [2]; at 11.0 µM 17% | [3]; at 1.2 µM 0% | [3]; at 3.7 µM -4% | [3]; at 11.0 µM 18% | [3]; at 33.0 µM 61% | [3]; at 100.0 µM 67% | [4]; at 1.2 µM -5% | [4]; at 3.7 µM 8% | [4]; at 11.0 µM 23% | [5]; at 1.2 µM 20% | [5]; at 3.7 µM 39% | [5]; [17] 9% | [6]; at 1.2 µM -7% | [6]; at 3.7 µM -52% | [6]; [17] 19% | [6]; at 11.0 µM 14% | [7]; at 1.2 µM -8% | [7]; at 3.7 µM -3% | [8]; [17] -10% | [9]; at 1.2 µM 4% | [9]; at 3.7 µM -2% | [9]; at 11.0 µM -3% | [10]; [17] 37% | [11]; at 1.2 µM 0% | [11]; at 3.7 µM 2% | [11]; [17] -1% | [11]; at 11.0 µM 11% | [12]; at 1.2 µM 7% | [12]; at 3.7 µM 4% | [12]; at 11.0 µM 42% | [13]; at 1.2 µM 13% | [13]; at 3.7 µM 14% | [13]; at 11.0 µM 51% | [14]; at 1.2 µM -4% | [14]; at 3.7 µM 13% | [14]; at 11.0 µM 58% | [15]; [17] 2% | [16]; at 1.2 µM 3% | [16]; at 3.7 µM 25%
active: [1]; at 33.0 µM 97% | [1]; at 100.0 µM 97% | [2]; at 33.0 µM 92% | [2]; at 100.0 µM 96% | [4]; at 33.0 µM 97% | [4]; at 100.0 µM 96% | [5]; at 11.0 µM 72% | [5]; at 33.0 µM 97% | [5]; [18] 95% | [5]; at 50.0 µM 91.3% | [5]; at 100.0 µM 96% | [6]; at 33.0 µM 93% | [6]; [18] 95% | [6]; at 50.0 µM 93.2% | [6]; at 100.0 µM 96% | [7]; at 11.0 µM 71% | [7]; at 33.0 µM 96% | [7]; at 100.0 µM 97% | [8]; [18] 94% | [8]; at 50.0 µM 93.8% | [9]; at 33.0 µM 92% | [9]; at 100.0 µM 97% | [10]; [18] 96% | [10]; at 50.0 µM 91% | [11]; at 33.0 µM 93% | [11]; [18] 97% | [11]; at 50.0 µM 92.4% | [11]; at 100.0 µM 97% | [12]; at 33.0 µM 97% | [12]; at 100.0 µM 97% | [13]; at 33.0 µM 96% | [13]; at 100.0 µM 97% | [14]; at 33.0 µM 95% | [14]; at 100.0 µM 96% | [15]; [18] 98% | [15]; at 50.0 µM 92.8% | [16]; at 11.0 µM 81% | [16]; at 33.0 µM 96% | [16]; at 100.0 µM 97%

CCC[CH2][Ge]([CH2]CCC)([CH2]CCC)[O]C(=O)C(OC)c1ccccc1 (stereo unspecified)
inactive: [1]; at 1.2 µM 0% | [1]; at 3.7 µM 6% | [1]; at 11.0 µM 25% | [1]; at 33.0 µM 66% | [2]; at 1.2 µM -3% | [2]; at 3.7 µM -6% | [2]; at 11.0 µM -3% | [2]; at 33.0 µM 30% | [3]; at 1.2 µM -2% | [3]; at 3.7 µM 3% | [3]; at 11.0 µM 6% | [3]; at 33.0 µM 16% | [3]; at 100.0 µM 34% | [4]; at 1.2 µM -2% | [4]; at 3.7 µM -1% | [4]; at 11.0 µM 1% | [4]; at 33.0 µM 58% | [5]; at 1.2 µM 2% | [5]; at 3.7 µM 8% | [5]; [17] 60% | [5]; at 11.0 µM -2% | [5]; at 33.0 µM 64% | [5]; [18] 60% | [5]; at 50.0 µM 69.9% | [6]; at 1.2 µM -1% | [6]; at 3.7 µM -1% | [6]; [17] 57% | [6]; at 11.0 µM 7% | [6]; at 33.0 µM 34% | [6]; [18] 57% | [7]; at 1.2 µM -2% | [7]; at 3.7 µM -7% | [7]; at 11.0 µM -10% | [7]; at 33.0 µM 26% | [8]; [17] 59% | [8]; [18] 59% | [9]; at 1.2 µM -6% | [9]; at 3.7 µM 1% | [9]; at 11.0 µM 6% | [9]; at 33.0 µM 41% | [10]; [17] 18% | [10]; [18] 18% | [10]; at 50.0 µM 66.5% | [11]; at 1.2 µM -6% | [11]; at 3.7 µM -4% | [11]; [17] 10% | [11]; at 11.0 µM 12% | [11]; at 33.0 µM 54% | [11]; [18] 10% | [12]; at 1.2 µM -3% | [12]; at 3.7 µM -4% | [12]; at 11.0 µM 0% | [12]; at 33.0 µM 48% | [13]; at 1.2 µM -4% | [13]; at 3.7 µM -5% | [13]; at 11.0 µM -1% | [13]; at 33.0 µM 60% | [14]; at 1.2 µM -1% | [14]; at 3.7 µM 1% | [14]; at 11.0 µM 11% | [15]; [17] 39% | [15]; [18] 39% | [16]; at 1.2 µM 5% | [16]; at 3.7 µM 4% | [16]; at 11.0 µM 22%
active: [1]; at 100.0 µM 98% | [2]; at 100.0 µM 97% | [4]; at 100.0 µM 99% | [5]; at 100.0 µM 98% | [6]; at 50.0 µM 75.5% | [6]; at 100.0 µM 98% | [7]; at 100.0 µM 95% | [8]; at 50.0 µM 82.8% | [9]; at 100.0 µM 98% | [11]; at 50.0 µM 76% | [11]; at 100.0 µM 97% | [12]; at 100.0 µM 98% | [13]; at 100.0 µM 98% | [14]; at 33.0 µM 71% | [14]; at 100.0 µM 94% | [15]; at 50.0 µM 78% | [16]; at 33.0 µM 80% | [16]; at 100.0 µM 98%
